Activity calls are given as the source filed them. Rule for the calls: active = hit-call score of the fitted dose curve at least 0.9, where 1 is the maximum; inactive = score below 0.9.
Columns and labels:
[1] = ATG_GRE_CIS: Attagene CIS-FACTORIAL HepG2 Assay for human Glucocorticoid Response Elements (GRE) (AID 2282947); conditions: HepG2 GRE cis-reporter, Attagene multiplex mRNA; actives raise or lower the signal
How it was run: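 Fluorescence intensity of reporter-specific cDNA fragments, separated by capillary electrophoresis, provides the signal. Constructs carry cis-regulating promoters in transiently transfected HepG2 liver cells; 24 h incubation; fitting is bidirectional against DMSO.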

[2] = ATG_ISRE_CIS: Attagene CIS-FACTORIAL HepG2 Assay for human Interferon Regulatory Factor 1 (IRF1) binding to an Interferon-Stimulated Response Element (ISRE) (AID 2282948); conditions: HepG2 ISRE cis-reporter (Attagene), mRNA transcription readout; actives raise or lower the signal
How it was run: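 Endogenous transcription factor activity read as reporter transcript abundance via RT-PCR and capillary electrophoresis. HepG2 cells transiently transfected, 24 h chemical exposure. Gain or loss fitted against DMSO baseline.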

[3] = ATG_M_32_CIS: Attagene CIS-FACTORIAL HepG2 Assay for M32 Transcription Factor (Internal Marker) (AID 2282949); conditions: HepG2 Attagene cis-factorial M32 reporter, mRNA; actives raise or lower the signal;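 note: background control marker of the multiplexed CIS panel rather than a real target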
How it was run: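 HepG2 human liver cells transiently transfected with cis-promoter-driven multiple reporter transcription units, dosed 24 h. Reporter mRNA quantified by RT-PCR, FAM-labelled primer extension, HpaI digest and capillary electrophoresis; bidirectional fit versus DMSO baseline.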

[4] = ATG_M_06_CIS: Attagene CIS-FACTORIAL HepG2 Assay for M06 Transcription Factor (Internal Marker) (AID 2282950); conditions: HepG2 Attagene CIS-FACTORIAL M06 internal marker reporter; actives raise or lower the signal
How it was run: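 Steps: transfect HepG2 with multiplexed cis-element reporter constructs; dose chemical 24 h; extract RNA with DNase treatment; reverse-transcribe, PCR-amplify, 6-FAM label, HpaI digest; separate fragments by capillary electrophoresis. Activity fitted both directions versus DMSO.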

[5] = molecular target: Hypoxia-inducible factor 1-alpha (Homo sapiens) (UniProt Q16665); assay: ATG_HIF1a_CIS: Attagene CIS-FACTORIAL HepG2 Assay for human Hypoxia Inducible Factor 1 (HIF1A) (AID 2282951); conditions: HepG2 Attagene cis-factorial HIF1a reporter transcription; actives raise or lower the signal
How it was run: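 Cis-element reporter constructs were transiently transfected into HepG2 cells, which were treated for 24 h; reporter RNA was reverse-transcribed, amplified, labelled and resolved by capillary electrophoresis.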

[6] = molecular target: Heat shock factor protein 1 (Homo sapiens) (UniProt Q00613); assay: ATG_HSE_CIS: Attagene CIS-FACTORIAL HepG2 Assay for human Heat Shock Transcription Factor 1 (HSE) (AID 2282953); conditions: HepG2 HSE cis-reporter, Attagene RNA transcription; actives raise or lower the signal
How it was run: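 Cells were transfected with cis-element-driven reporter constructs, dosed for 24 h, then total RNA was reverse-transcribed and reporter cDNA amplified, FAM-labelled and digested with HpaI. Fragments were resolved by capillary electrophoresis; gain or loss was fitted against DMSO.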

[7] = ATG_MRE_CIS: Attagene CIS-FACTORIAL HepG2 Assay for human Metal Responsive Element (MRE) (AID 2282954); conditions: HepG2 MRE cis-reporter transcription, Attagene multiplex; actives raise or lower the signal
How it was run: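 Measured here is mRNA induction from an MRE cis-element reporter in HepG2 after 24 h, quantified by fluorescence of labelled RT-PCR products on capillary electrophoresis; gain- and loss-of-signal fits use DMSO as baseline.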

[8] = molecular target: Paired box protein Pax-6 (Homo sapiens) (UniProt P26367); assay: ATG_Pax6_CIS: Attagene CIS-FACTORIAL HepG2 Assay for human Paired Box 6 (PAX6) (AID 2282956); conditions: HepG2 CIS-FACTORIAL PAX6 reporter transcription, RNA readout; actives raise or lower the signal
How it was run: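 Read-out is reporter transcript level, measured by RT-PCR with fluorescent primer extension and capillary electrophoresis after 24 h dosing of transfected HepG2 cells. Activity in either direction fitted relative to DMSO control.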

[9] = ATG_PXRE_CIS: Attagene CIS-FACTORIAL HepG2 Assay for human Pregnane X Receptor Element (PXRE) (AID 2282957); conditions: HepG2 Attagene CIS-FACTORIAL PXRE reporter, mRNA; actives raise or lower the signal
How it was run: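 Using HepG2 transfected with multiple reporter transcription units, endogenous factor-driven transcription was scored as reporter mRNA after 24 h exposure.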

[10] = ATG_Sox_CIS: Attagene CIS-FACTORIAL HepG2 Assay for human SRY-box transcription factor (SOX) (AID 2282960); conditions: HepG2 Attagene cis-factorial SOX reporter, mRNA; actives raise or lower the signal
How it was run: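 Fluorescence-labelled cDNA fragments from reporter transcripts, sized by CE, give the signal. Cells: HepG2, transiently transfected with cis-regulated reporter units. Exposure 24 h; DMSO negative control; bidirectional curve fitting.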

[11] = molecular target: Transcription factor Sp1 (Homo sapiens) (UniProt P08047); assay: ATG_Sp1_CIS: Attagene CIS-FACTORIAL HepG2 Assay for human Specificity Protein 1 (Sp1) (AID 2282961); conditions: HepG2 Sp1 cis-reporter transcription, actives raise or lower the signal
How it was run: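 Chemicals are dosed onto HepG2 cells transfected with multiple cis-promoter reporter constructs, and after 24 h reporter RNA is reverse-transcribed, PCR-amplified and resolved by capillary electrophoresis for fluorescence quantitation; activity is scored up or down against DMSO.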

[12] = ATG_SREBP_CIS: Attagene CIS-FACTORIAL HepG2 Assay for human Sterol Regulatory Element Binding (SREBP) (AID 2282962); conditions: HepG2 Attagene cis-factorial SREBP reporter, mRNA; actives raise or lower the signal
How it was run: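 Endogenous SREBP activity read as cis-element-driven reporter transcript in transiently transfected HepG2, 24 h post-dosing; quantified via RT-PCR plus capillary electrophoresis of fluorescent fragments. Gain or loss of signal fitted relative to DMSO baseline.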

[13] = molecular target: Signal transducer and activator of transcription 3 (Homo sapiens) (UniProt P40763); assay: ATG_STAT3_CIS: Attagene CIS-FACTORIAL HepG2 Assay for human Signal Transducer and Activator of Transcription 3 (STAT3) (AID 2282963); conditions: HepG2, Attagene cis-factorial STAT3 reporter transcription; actives raise or lower the signal
How it was run: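 Fluorescence intensity of 6-FAM-labelled reporter fragments, separated by capillary electrophoresis after RT-PCR, gave the signal. Cells were HepG2 transfected with cis-element reporter units and treated 24 h; fitting was bidirectional relative to DMSO.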

[14] = ATG_TA_CIS: Attagene CIS-FACTORIAL HepG2 Assay for human TA Basal Promoter (AID 2282964); conditions: HepG2 Attagene CIS-factorial TA basal promoter reporter; actives raise or lower the signal
How it was run: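 Steps: transfect HepG2 with MRTUs; dose 24 h; isolate RNA, DNase-treat, reverse-transcribe; PCR and FAM-label reporter cDNA; digest with HpaI 2h at 37 C; run capillary electrophoresis. Activity fitted both directions against DMSO.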

[15] = ATG_TCF_b_cat_CIS: Attagene CIS-FACTORIAL HepG2 Assay for human T-Cell-Factor with beta-catenin (TCF/b-cat) (AID 2282965); conditions: HepG2 TCF/beta-catenin cis-reporter transcription, actives raise or lower the signal
How it was run: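 HepG2 cells transiently transfected with cis-promoter-driven multiplexed reporter units; reporter mRNA measured 24 h after dosing by RT-PCR, FAM labelling, HpaI digestion and capillary electrophoresis. Bidirectional fitting relative to DMSO baseline.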

[16] = molecular target: Hepatocyte nuclear factor 6 (Homo sapiens) (UniProt Q9UBC0); assay: ATG_HNF6_CIS: Attagene CIS-FACTORIAL HepG2 Assay for human Hepatocyte Nuclear Factor 6 (HNF6) (AID 2282952); conditions: HepG2 Attagene cis-factorial HNF6 reporter transcription; actives raise or lower the signal
How it was run: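 Using cis-element reporters in HepG2 liver cells, the assay tracks endogenous factor-driven transcription 24 h post-dosing. Signal comes from 6-FAM-labelled, HpaI-digested RT-PCR fragments, with gain or loss scored against DMSO.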

[17] = ATG_PBREM_CIS: Attagene CIS-FACTORIAL HepG2 Assay for human Phenobarbital-responsive Enhancer Module (PBREM) (AID 2282955); conditions: HepG2 PBREM cis-reporter, Attagene multiplexed transcription; actives raise or lower the signal
How it was run: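 Multiplexed cis-reporter readout in human hepatoma HepG2 cells; PBREM-regulated transcript quantified after 24 h exposure by fluorescent RT-PCR fragment analysis. Signal changes up or down fitted relative to DMSO.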

[18] = ATG_RORE_CIS: Attagene CIS-FACTORIAL HepG2 Assay for human RAR-related Orphan Receptor Element (RORE) (AID 2282959); conditions: HepG2 Attagene cis-factorial RORE reporter, mRNA; actives raise or lower the signal
How it was run: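 Transfect HepG2 with MRTUs; treat 24 h; extract RNA; RT with oligo(dT); PCR with reporter-specific primers; 6-FAM primer extension; HpaI digest 2 h at 37 C; capillary electrophoresis. Fit vs DMSO, bidirectional.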

[19] = ATG_PPRE_CIS: Attagene CIS-FACTORIAL HepG2 Assay for human Peroxisome Proliferator-activated Response Element (PPRE) (AID 2282958); conditions: HepG2 PPRE cis-element reporter, Attagene transcription factor profiling; actives raise or lower the signal
How it was run: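 DMSO served as negative control and baseline for bidirectional curve fitting. Signal came from PPRE-regulated reporter mRNA in HepG2 cells, measured 24 h post-dosing by RT-PCR, 6-FAM primer extension and capillary electrophoresis.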

Measured: AC50

Signal transducer and activator of transcription 3 (Homo sapiens), sequence (P40763 whole entry, looked up, the tested form may be a part): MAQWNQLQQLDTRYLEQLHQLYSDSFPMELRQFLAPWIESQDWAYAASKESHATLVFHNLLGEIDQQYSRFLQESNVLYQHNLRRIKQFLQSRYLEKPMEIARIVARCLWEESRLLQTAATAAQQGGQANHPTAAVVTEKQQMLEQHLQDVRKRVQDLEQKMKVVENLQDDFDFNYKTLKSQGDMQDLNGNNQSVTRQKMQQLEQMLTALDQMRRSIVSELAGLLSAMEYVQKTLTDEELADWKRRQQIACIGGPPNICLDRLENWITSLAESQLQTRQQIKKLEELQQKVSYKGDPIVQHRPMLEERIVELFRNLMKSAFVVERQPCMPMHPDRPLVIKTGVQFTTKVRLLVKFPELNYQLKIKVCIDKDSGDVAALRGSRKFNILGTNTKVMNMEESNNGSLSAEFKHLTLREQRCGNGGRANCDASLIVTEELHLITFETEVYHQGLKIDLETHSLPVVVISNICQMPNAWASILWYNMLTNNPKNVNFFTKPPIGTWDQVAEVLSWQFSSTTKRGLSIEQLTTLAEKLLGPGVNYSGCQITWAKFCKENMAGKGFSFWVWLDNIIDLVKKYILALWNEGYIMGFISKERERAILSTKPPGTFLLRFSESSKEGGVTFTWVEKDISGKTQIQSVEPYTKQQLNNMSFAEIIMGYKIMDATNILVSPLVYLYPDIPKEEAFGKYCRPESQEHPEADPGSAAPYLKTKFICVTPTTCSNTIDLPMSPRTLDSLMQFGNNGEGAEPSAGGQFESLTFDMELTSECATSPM
Hepatocyte nuclear factor 6 (Homo sapiens), sequence (Q9UBC0 whole entry, looked up, the tested form may be a part): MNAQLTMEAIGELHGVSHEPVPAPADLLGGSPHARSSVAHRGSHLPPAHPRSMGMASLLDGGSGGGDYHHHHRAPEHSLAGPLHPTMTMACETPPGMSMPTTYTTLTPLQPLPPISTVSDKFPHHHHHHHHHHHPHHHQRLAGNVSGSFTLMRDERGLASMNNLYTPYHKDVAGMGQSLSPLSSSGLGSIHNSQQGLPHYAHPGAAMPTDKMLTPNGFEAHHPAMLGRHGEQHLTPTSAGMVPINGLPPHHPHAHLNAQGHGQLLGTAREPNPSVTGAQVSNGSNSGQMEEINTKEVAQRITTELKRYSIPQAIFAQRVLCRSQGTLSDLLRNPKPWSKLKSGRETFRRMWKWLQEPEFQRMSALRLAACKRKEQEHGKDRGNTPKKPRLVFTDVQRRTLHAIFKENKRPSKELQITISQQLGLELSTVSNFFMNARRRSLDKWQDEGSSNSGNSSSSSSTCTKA
Hypoxia-inducible factor 1-alpha (Homo sapiens), sequence (Q16665 whole entry, looked up): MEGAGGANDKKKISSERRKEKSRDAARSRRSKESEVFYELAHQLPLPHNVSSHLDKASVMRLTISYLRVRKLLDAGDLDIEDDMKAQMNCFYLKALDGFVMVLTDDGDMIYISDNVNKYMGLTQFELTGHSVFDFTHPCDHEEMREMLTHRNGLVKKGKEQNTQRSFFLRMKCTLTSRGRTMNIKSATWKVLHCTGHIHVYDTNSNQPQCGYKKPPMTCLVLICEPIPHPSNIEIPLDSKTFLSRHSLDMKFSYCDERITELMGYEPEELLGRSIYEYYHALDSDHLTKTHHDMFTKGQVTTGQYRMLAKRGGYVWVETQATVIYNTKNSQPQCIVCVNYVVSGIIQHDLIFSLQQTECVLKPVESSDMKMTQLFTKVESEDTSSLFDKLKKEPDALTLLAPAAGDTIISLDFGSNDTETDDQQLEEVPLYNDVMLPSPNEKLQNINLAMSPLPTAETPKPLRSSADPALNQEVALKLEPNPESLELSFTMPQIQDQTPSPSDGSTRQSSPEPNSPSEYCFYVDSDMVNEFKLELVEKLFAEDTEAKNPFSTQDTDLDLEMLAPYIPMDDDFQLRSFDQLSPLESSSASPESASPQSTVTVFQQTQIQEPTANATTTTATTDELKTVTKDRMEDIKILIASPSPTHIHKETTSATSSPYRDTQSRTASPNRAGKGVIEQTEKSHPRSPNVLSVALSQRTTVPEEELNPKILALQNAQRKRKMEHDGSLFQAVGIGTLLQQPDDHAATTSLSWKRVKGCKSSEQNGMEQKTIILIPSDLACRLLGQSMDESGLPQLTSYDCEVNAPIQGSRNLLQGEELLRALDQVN
Transcription factor Sp1 (Homo sapiens), sequence (P08047 whole entry, looked up): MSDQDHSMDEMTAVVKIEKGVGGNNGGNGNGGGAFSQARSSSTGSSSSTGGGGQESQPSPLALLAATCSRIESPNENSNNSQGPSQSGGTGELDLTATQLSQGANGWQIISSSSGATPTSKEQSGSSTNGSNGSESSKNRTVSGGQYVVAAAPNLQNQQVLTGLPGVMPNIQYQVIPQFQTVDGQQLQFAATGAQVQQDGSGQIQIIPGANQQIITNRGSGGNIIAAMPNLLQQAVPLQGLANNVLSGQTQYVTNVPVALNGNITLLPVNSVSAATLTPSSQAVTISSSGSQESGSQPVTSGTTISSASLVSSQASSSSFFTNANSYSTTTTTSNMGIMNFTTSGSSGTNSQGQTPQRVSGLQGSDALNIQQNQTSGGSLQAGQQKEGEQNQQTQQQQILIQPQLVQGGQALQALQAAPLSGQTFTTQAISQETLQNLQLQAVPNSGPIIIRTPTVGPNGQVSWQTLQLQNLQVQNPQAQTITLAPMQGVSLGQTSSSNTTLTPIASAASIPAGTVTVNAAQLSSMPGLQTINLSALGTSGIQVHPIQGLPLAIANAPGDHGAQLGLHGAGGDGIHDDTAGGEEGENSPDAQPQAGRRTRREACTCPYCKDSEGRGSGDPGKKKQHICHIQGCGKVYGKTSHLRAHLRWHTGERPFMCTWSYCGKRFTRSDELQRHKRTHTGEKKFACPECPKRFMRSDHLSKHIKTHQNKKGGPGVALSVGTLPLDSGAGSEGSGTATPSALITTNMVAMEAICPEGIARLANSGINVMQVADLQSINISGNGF
Heat shock factor protein 1 (Homo sapiens), sequence (Q00613 whole entry, looked up, the tested form may be a part): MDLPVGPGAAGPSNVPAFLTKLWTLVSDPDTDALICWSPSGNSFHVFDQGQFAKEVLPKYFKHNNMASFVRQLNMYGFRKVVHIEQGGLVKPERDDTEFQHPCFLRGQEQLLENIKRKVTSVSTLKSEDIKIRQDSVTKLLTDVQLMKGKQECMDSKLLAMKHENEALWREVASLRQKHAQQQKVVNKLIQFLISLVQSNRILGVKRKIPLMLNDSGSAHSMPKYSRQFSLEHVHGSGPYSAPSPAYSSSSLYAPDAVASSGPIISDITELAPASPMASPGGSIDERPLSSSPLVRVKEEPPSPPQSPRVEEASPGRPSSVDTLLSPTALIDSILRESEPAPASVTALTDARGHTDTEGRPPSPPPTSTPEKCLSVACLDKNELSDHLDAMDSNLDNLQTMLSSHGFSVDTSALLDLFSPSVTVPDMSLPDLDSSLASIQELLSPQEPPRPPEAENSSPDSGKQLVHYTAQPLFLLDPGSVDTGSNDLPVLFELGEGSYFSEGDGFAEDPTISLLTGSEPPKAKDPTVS
Paired box protein Pax-6 (Homo sapiens), sequence (P26367 whole entry, looked up): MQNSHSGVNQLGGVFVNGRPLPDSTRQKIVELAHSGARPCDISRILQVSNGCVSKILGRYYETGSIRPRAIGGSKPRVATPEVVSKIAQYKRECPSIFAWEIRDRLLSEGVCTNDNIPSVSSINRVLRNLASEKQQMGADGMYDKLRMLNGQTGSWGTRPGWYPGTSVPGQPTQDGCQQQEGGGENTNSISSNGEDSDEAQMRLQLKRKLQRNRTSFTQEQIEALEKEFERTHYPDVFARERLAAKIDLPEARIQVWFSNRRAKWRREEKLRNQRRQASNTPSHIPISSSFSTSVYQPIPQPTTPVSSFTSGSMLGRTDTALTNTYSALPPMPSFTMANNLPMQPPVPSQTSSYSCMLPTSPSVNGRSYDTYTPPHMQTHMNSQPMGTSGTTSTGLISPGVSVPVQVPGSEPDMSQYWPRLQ

CCCCCCCC(=O)OCC(O)CO (stereo not drawn)
not listed: [16] | [17] | [18] | [19]
inactive: all other assays above

CCC1(c2ccccc2)C(=O)NCNC1=O
not listed: [5] | [19]
inactive: all other assays above

Cc1ccc(OC(=O)c2ccccc2O)cc1
not listed: [2] | [19]
inactive: all other assays above

CCCC(=O)c1ccccc1
not listed: [5] | [12] | [13] | [18]
inactive: all other assays above

CCOC(=O)c1ccc(N)cc1
active: [6] 25.7 µM | [9] 27 µM
not listed: [5] | [12] | [15] | [16] | [19]
inactive: all other assays above

Cc1ccc(-c2ccccc2)cc1
active: [9] 27.3 µM
not listed: [13] | [16]
inactive: all other assays above

CC=Cc1ccc(OCC)c(O)c1
active: [9] 65.8 µM
not listed: [16]
inactive: all other assays above

Reference: PubChem BioAssay (EPA / NIEHS)
